Source: PubChem BioAssay
Compounds with a hit are over-represented: about 11% of the library has one in this group of screens.
AMA1 RON2 block – disrupts binding of P. falciparum AMA1 to RON2. hit rate 0.2% among 360,000. AlphaScreen AMA1-biotinylated RON2 peptide binding. Potency, µM (series often up to 58.2 µM), for the others: at the highest dose activity change, negative = inhibition, actives largely listed as inhibitors. AID 720542;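 further: 0% = vehicle wells and -100% = peptide control; nearly all actives have a fitted effect of over 45% in size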
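AMA1 (3D7) with his tag at 25 nM final met compounds first, then biotinylated RON2 peptide at 25 nM; detection used donor plus acceptor beads, 10 µg/mL apiece, read by AlphaScreen after 30 min at room temperature.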
HCV inh – inhibitors of hepatitis C virus infection; Huh7.5.1 HCVcc-Cre infection, luciferase reporter, 44 h; Potency, µM (series often up to 41.8 µM), inactives show at the highest dose activity change, negative = inhibition, actives largely listed as inhibitors; hit rate 3.4% among 340,000; further: on the % scale 0 is the no-effect control and ±100 the full control effect
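Cells seeded at 1,000/well and cultured 4 h, then compounds added followed by HCVcc-Cre virus (~0.5 moi). After 44 h further culture, luciferase substrate was added, plates held 15 min at room temperature, and luminescence read for 15 sec.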
Pf growth 48h – inhibits P. falciparum growth in the first generation, 48 h | P. falciparum luciferase growth in erythrocytes, 48 h | Potency, µM (doses to about 28.7 µM), for inactives: top-dose activity change, negative = inhibition, usual class: inhibitors | hit rate 5.9% among 310,000; further: on the % scale 0 is the no-effect control and ±100 the full control effect
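Cell-based growth assay: transgenic P. falciparum expressing firefly luciferase, cultured in red cells within RPMI 1640 containing 0.5% w/v Albumax, 24 mM bicarbonate and gentamycin. A drop in luciferase activity indicates inhibition.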
Pf growth 96h – P. falciparum growth inhibition at 96 hour, primary screen for plastid delayed-death inhibitors | AID 504834 | Potency, µM (doses to about 28.7 µM), for inactives: at the highest dose activity change, negative = inhibition, actives largely listed as inhibitors | hit rate 6.9% among 320,000 | P. falciparum luciferase reporter growth, 96 h; further: on the % scale 0 is the no-effect control and ±100 the full control effect
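96 h incubation, 37 C, 5% CO2, of luciferase-reporter P. falciparum-infected RBCs (2% hematocrit, 0.05% parasitemia final) with test compounds; endpoint luminescence.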
HCV confirm – HCV inhibition, cherry-pick confirmation; shares compounds with HCV inh; HCVcc-Cre infectious virus cell assay, luciferase, inhibition; Potency, µM (doses to about 41.8 µM), inactives show at the top dose activity, negative = inhibition, hits mostly inhibitors; hit rate 78% among 640; further: nearly all actives have a fitted effect of over 80% in size
HCV cytotox – host cell cytotoxicity counter-screen for HCV inhibitors | hit rate 22% among 640 | HCV host cell line cytotoxicity counterscreen | shares compounds with HCV inh | Potency, µM (series often up to 41.8 µM), for the others: at the top dose activity change, negative = cytotoxicity, actives largely listed as inhibitors;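 further: 44 h compound exposure; on the % scale 0 is the no-effect control and ±100 the full control effect; nearly all actives have a fitted effect of over 55% in size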
The depositor's hits bear a star; ? = inconclusive; . = no result given; [ ] = remark or other dose. The call rests on the fitted dose curve; in most records, active means well fitted curve in the direction sought with a large enough effect; inconclusive means small, poorly fitted or top-dose-only effect, or another doubt; inactive means no such curve, though single readings can be large; an effect the other way counts as inactive or inconclusive. Potency means the concentration at half of the fitted maximal effect.

SMILES	AMA1 RON2 block	HCV inh	Pf growth 48h	Pf growth 96h	HCV confirm	HCV cytotox
COc1ccccc1Nc1nc2nonc2nc1N1CCCCC1C (stereo unspecified)	-8.4%	?	3.2%	?	?	36.6%
Cc1nnsc1C(=O)NC1CCCc2c1cnn2-c1ccc(C(C)(C)C)cc1 (stereo unspecified)	-12.1%	1.58µM*	?	?	3.15µM*	5.6µM*
COc1ccc(C(CCN(Cc2ccc(OC)c(OC)c2)C(C)=O)C(C)C)cc1 (stereo unspecified)	-10.3%	-12.5%	?	?	.	.
Cc1cccc(-n2nc(C(=O)c3ccco3)cc(-c3nc4ccccc4[nH]3)c2=N)c1	34.1%	?	?	?	.	.
C/C(=N\NC(=O)C1COc2ccccc2O1)c1ccccn1 (stereo unspecified)	-18.6%	4.47µM*	2.62µM*	2.62µM*	11.2µM*	?
CCCC(=O)Nc1cccc(NC(=O)c2cccc([N+](=O)[O-])c2C)c1	-1.3%	7.94µM*	-7.7%	18.5%	12.5µM*	-16.4%
Cc1ccc(C)c(OCCC(=O)OCC(=O)Nc2cc(S(=O)(=O)N3CCCCC3)ccc2C)c1	-7.6%	19.0%	.	.	.	.
Cc1cccc(CN2C(=O)/C(=C\c3ccc(C(=O)NCCN4CCOCC4)cc3)Sc3ccccc32)c1	-11.9%	?	?	?	.	.
CCc1ccc(OCC(O)CN2CCC(CN3C(=O)c4cccc5cccc(c45)C3=O)CC2)cc1 (stereo unspecified)	0.0%	6.31µM*	-8.8%	?	7.05µM*	14.1µM*
Clc1ccc2c(c1)C(OC1CN3CCC1CC3)c1ccccc1CS2 (stereo unspecified)	-9.9%	10µM*	?	?	15.8µM*	?
CCC(Sc1nc(N)c(NC(=O)c2ccc(Br)o2)c(=O)[nH]1)C(=O)O (stereo unspecified)	-9.1%	3.0%	-0.3%	?	.	.
CCOC(=O)c1c(-c2ccccc2)oc2ccc(OC(C)C(=O)O)cc12 (stereo unspecified)	4.7%	11.0%	-11.0%	31.8%	.	.
CCc1ccc(N2CC(C(=O)Nc3ccccc3N3CCCC3)CC2=O)cc1 (stereo unspecified)	-1.6%	.	.	.	.	.
COc1cc2c(cc1NC(=O)COC(=O)CNS(=O)(=O)c1ccc(C)cc1)oc1ccccc12	-13.9%	?	35.3%	0.0%	7.91µM*	-10.9%
CN(C)c1ccc(/C=C2\Oc3ccc(C#Cc4cccc(N)c4)cc3C2=O)cc1	24.0%	?	.	.	8.87µM*	38.6%
COc1ccc(OCC(O)CNC(C)c2ccccc2)cc1 (stereo unspecified)	8.2%	-28.9%	-16.1%	?	.	.
COc1cc(/C=C/C(=O)Nc2cccc(S(=O)(=O)N3CCOCC3)c2)ccc1OCC#N	-5.5%	?	?	?	2.8µM*	20.1%
O=C(NCc1ccccc1)C(c1ccncc1)N(C(=O)c1csnn1)c1cccc(F)c1 (stereo unspecified)	19.2%	4.0%	-7.6%	2.7%	.	.
CNC(=O)/C(C#N)=C/c1c(N(Cc2ccccc2)Cc2ccccc2)nc2ccccn2c1=O	-11.3%	?	?	?	.	.
COc1ccc(S(=O)(=O)N[C@@H](C)C(=O)OCC(=O)Nc2cc3oc4ccccc4c3cc2OC)cc1	-0.9%	6.31µM*	50.5%	81.7%	22.3µM*	23.5%
c1ccc2c(c1)CCN(c1ncnc3c1[nH]c1ccccc13)C2	-21.4%	2.51µM*	5.22µM*	7.38µM*	2.8µM*	6.28µM*
COc1cc(-c2coc3c(C(=O)NCc4ccc(OC)c(OC)c4)cccc23)ccc1O	-14.8%	.	.	.	.	.
CCN(CC)CCNC(=S)Nc1ccc2nc(N3CCCC3)cc(C)c2c1	-9.7%	2µM*	?	-5.8%	7.05µM*	-23.1%
Fc1ccc(Nc2nc(NCc3ccccc3)nc3ccsc23)cc1	-5.1%	.	.	.	.	.
Cc1ccc2c(c1)c1c(n2CC(O)CNC2CCCCC2)CCCC1 (stereo unspecified)	?	4.47µM*	2.94µM*	26.0%	12.5µM*	-96.6%
SMILES	AMA1 RON2 block	HCV inh	Pf growth 48h	Pf growth 96h	HCV confirm	HCV cytotox
Cc1ccc(NC(=O)Cn2cc(C(=O)C3CC3)c3ccccc32)c(C)c1	-14.2%	14.6%	33.5%	2.0%	.	.
O=C(NC(Nc1nc2ccc([N+](=O)[O-])cc2s1)(C(F)(F)F)C(F)(F)F)c1cccnc1	4.3%	4.47µM*	7.38µM*	?	2.5µM*	7.05µM*
COc1ccc(OC)c(NC(=O)/C=C/c2ccc(S(=O)(=O)N3CCOCC3)cc2)c1	-2.7%	?	11.7µM*	2.94µM*	11.2µM*	?
N#CCCn1cc(C(=O)N2CCCCC2)c(-c2ccc([N+](=O)[O-])cc2)n1	8.5%	21.5%	11.4%	?	.	.
CC1(C)CC(=O)C=C(N2CCN(C3=CC(=O)CC(C)(C)C3)CC2)C1	.	.	40.3%	.	.	.
O=C(O)C/C(=C\c1cccc(NC(=O)c2ccccc2Cl)c1)c1nc2ccccc2s1	0.0%	19.2%	-8.5%	?	.	.
CCN(CC)CCNS(=O)(=O)c1ccc(C(=O)NN)cc1	10.7%	12.8%	8.7%	?	.	.
COCCNC(=O)CN1C(=O)NC(c2ccccc2)(c2ccccc2)C1=O	15.1%	21.6%	36.6%	68.5%	.	.
COCCCn1c(=O)c2sccc2n2c(CCCC(=O)NCc3ccc(OC)cc3)nnc12	5.4%	11.2%	-6.3%	?	.	.
CC(C)=CCC/C(C)=C/CNC(=O)C[C@H]1C[C@H](C(=O)N2CCCCC2)[C@@]2(C)c3[nH]c4cc(CCC(=O)N(C)C)ccc4c3CCN2C1=O	-25.0%	7.94µM*	.	.	25µM*	?
CC(Nc1cc(N2CCNCC2)ccc1[N+](=O)[O-])c1ccccc1 (stereo unspecified)	?	3.55µM*	-24.8%	34.6%	?	55.3%
Cn1nc(C(F)(F)F)c2cc(NC(=O)OCc3ccc(C(C)(C)C)cc3)sc21	-16.8%	?	.	-32.9%	25µM*	?
COCCCNC(=O)c1ccc2c(=O)n(Cc3ccc(OC)cc3)c(=O)[nH]c2c1	37.2%	-13.2%	-29.2%	?	.	.
O=C(COC(=O)c1ccc[n+]([O-])c1)Nc1ccc([N+](=O)[O-])cc1Cl	-10.4%[11.6 µM]	3.4%	.	.	.	.
CN1CCN(c2ccc([N+](=O)[O-])c3no[n+]([O-])c23)CC1	-29.1%	2.24µM*	?	?	22.3µM*	22.3µM*
CCc1ccc(Nc2ncc3c(n2)CC(c2ccc(OC)cc2)CC3=O)cc1 (stereo unspecified)	4.3%	3.98µM*	?	-22.2%	?	-30.1%
COc1cc2c(cc1NC(=O)COC(=O)[C@@H](NS(=O)(=O)c1cccc(Cl)c1)C(C)C)oc1ccccc12	-20.0%	?	54.4%	76.4%	12.5µM*	30.7%
CCn1c(=O)n(CC)c2cc(N3CCCC3)c(NC(=O)c3cc(Cl)ccc3OC)cc21	-6.1%	3.98µM*	?	8.28µM*	15.8µM*	?
CN(C)S(=O)(=O)c1cccc(C(=O)Nc2ccccc2N2CCCCC2)c1	7.1%	9.9%	?	?	.	.
